Compound activity as filed in PubChem.
Only some compounds are listed: those with a hit (about 21% of all), similar ones and a draw of the others.
Sm TGR block: blocks Schistosoma mansoni thioredoxin glutathione reductase. purified TGR, DTNB reduction, TNB absorbance 405 nm. Potency, µM (doses to about 114 µM), for the others: at the highest dose activity change, negative = inhibition, most hits filed as inhibitors. 360,000 tested, 3% active. AID 485364; note: potency is the fitted concentration of half-maximal effect; % is set by controls: 0 for no effect and ±100 for the full control effect; nearly all actives have a fitted effect of over 60% in size
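Kinetic colorimetric format: TGR-catalysed, NADPH-driven DTNB reduction monitored via TNB absorbance. Enzyme dispensed at 20 nM; compound exposure 15 min at room temperature before reaction start.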
Pf growth 96h: P. falciparum growth inhibition at 96 hour, primary screen for plastid delayed-death inhibitors. P. falciparum luciferase reporter growth, 96 h. Potency, µM (highest dose often 28.7 µM), without a hit: top-dose activity change, negative = inhibition, most hits filed as inhibitors. 320,000 tested, 6.9% active; note: potency is the fitted concentration of half-maximal effect; % is set by controls: 0 for no effect and ±100 for the full control effect
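P. falciparum expressing integrated firefly luciferase grown in erythrocytes (2% hematocrit, 0.05% parasitemia final) with compounds for 96 hours at 37 C, 5% CO2. Growth inhibition read as loss of luminescence after adding luciferase detection reagent.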
Shiga toxin inh: Shiga toxin inhibition; Vero cells, Shiga toxin protein synthesis inhibition reporter; inhibition, % at 38.7 µM; 290,000 tested, 9.2% active; AID 2315; in the data active = inhibition mostly above about 28%, no sharp cut-off; inactive = mostly below about 43%; note: 0% is about no effect
Pf growth 48h: P. falciparum growth inhibition at 48 hours (one generation); P. falciparum luciferase growth in erythrocytes, 48 h; Potency, µM (titrated, usually from 28.7 µM), without a hit: at the highest dose activity change, negative = inhibition, actives largely listed as inhibitors; 310,000 tested, 5.9% active; AID 504832; note: potency is the fitted concentration of half-maximal effect; % is set by controls: 0 for no effect and ±100 for the full control effect
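Firefly luciferase activity from engineered P. falciparum reports growth; inhibitors lower the luminescent signal. Cultures contained 2% hematocrit erythrocytes at 0.1% final parasitemia.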
Cycloheximide cs: counter-screen for Shiga toxin inhibitors: cycloheximide protein synthesis inhibition; cell reporter, cycloheximide protein synthesis inhibition counterscreen; 300,000 tested, 12% active; max response, %; in the data active = max response mostly above about 13%, no sharp cut-off; inactive = mostly below about 14%; note: read at 38.3 µM for the half of the compounds with a filed dose; 0% is about no effect
NS1 function inh: inhibitors of influenza NS1 protein function; 270,000 tested, 0.4% active; AID 2326; Potency, µM (highest dose often 46.1 µM), for the others: at the top dose activity, positive = more growth; calls by dose curve; note: potency is the fitted concentration of half-maximal effect; actives are rising curves; nearly all actives have a fitted effect of over 50% in size
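In this qHTS, NS1 from influenza A is expressed in budding yeast, where it slows growth. Cells are switched from glucose to 2% galactose medium (pH 6.0, -URA), treated with compound, and growth recovery is read at OD600.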
The depositor's hits bear a star; ? = inconclusive; / = no result given; + = active, no number; [ ] = dose if it differs, or a comment. Unless noted, calls come from the whole dose curve; as a rule, active = well fitted curve in the direction sought with a large enough effect; inconclusive = small, poorly fitted or top-dose-only effect, or another doubt; inactive = no such curve, though single readings can be large; an effect the other way counts as inactive or inconclusive.

SMILES | Sm TGR block | Pf growth 96h | Shiga toxin inh | Pf growth 48h | Cycloheximide cs | NS1 function inh
C[C@@]12C[C@H](O)C3[C@H](CCC4=CC(=O)CC[C@]43C)[C@H]1CC[C@@H]2c1csc(-c2ccccc2)n1 (some centres undefined) | / | / | / | / | / | -5%
CC(C)[C@H](NC(=O)c1cccc(S(=O)(=O)N2CCOCC2)c1)C(=O)Nc1nc2ccccc2s1 | -10% | 10µM* | + | 15µM* | 26* | 23%
Cc1cc(C)nc(/N=C2\NC(=O)CC(C(=O)O)N2c2ccc(C)c(C)c2)n1 (centres undefined) | / | ? | -1 | -9% | -2 | 4%
CC(Oc1ccc(C#N)cc1)C(=O)Nc1ccc(-n2cnnn2)cc1 (centres undefined) | -8% | 3.3µM* | / | 4.7µM* | / | /
O=c1c2cc(Br)ccc2nc2n1CCCCC2 | 2% | 85% | 55 | 9% | 29* | -17%
COc1ccc(-n2c(SCC(=O)N3CCc4ccccc43)nnc2-c2c[nH]c3ccccc23)cc1 | -13% | -16% | -11 | -25% | -2 | 0%
CCOc1ccc(S(=O)(=O)N2CCN(CN3C(=O)CC4(CCCC4)C3=O)CC2)cc1 | -12% | -13% | / | -2% | / | /
O=C(CN1C(=O)NC2(CCCC2)C1=O)Nc1cccc(Cl)c1Cl | -4% | 44% | 8 | 24% | -2 | -14%
CCN1CCN(CCNC(=O)c2ccc3c(c2)N(Cc2cccc(Cl)c2)C(=O)c2ccccc2S3=O)CC1 (centres undefined) | -3% | ? | -3 | 12µM* | -2 | -1%
Cc1ccc(CNC(=O)CCCn2c(=O)c3ccccc3n(CC(=O)Nc3ccc(C)c(C)c3)c2=O)cc1 | 1% | / | / | / | / | /
CCCn1c(/C=C/c2ccco2)nc2ccccc21 | 20µM* | ? | 7 | 19% | 12 | 17%
CCc1ccc(OCC(=O)NC2CCCCC2)c(Br)c1 | 2% | 12µM* | -17 | 1% | -1 | 3%
CCn1c(CNc2ccc(F)cc2)nnc1SCC(=O)Nc1ccc(OC)cc1 | -11% | 23% | 3 | ? | -3 | -4%
CCc1ccc(C(=O)NC(CCSC)C(=O)OC)cc1 (centres undefined) | 7% | 117% | 15 | ? | 17* | /
O=Cc1cc(CCC(=O)O)ccc1O | 1% | ? | 7 | -29% | 3 | -12%
COc1ccccc1-c1noc(-c2ccccc2)n1 | 0% | 0% | 89* | 272% | 49* | -48%
COc1cccc(NC(=O)CCc2ccccc2)c1 | -14% | 139% | / | 62% | / | /
Cc1ccsc1C(=O)NNC(=O)C1CC=CCC1C(=O)O (centres undefined) | 4% | -2% | + | 20% | 45* | 21%
COc1cc(C(=O)NCC(c2ccco2)N2CCc3ccccc3C2)cc(OC)c1OC (centres undefined) | -30% | ? | / | ? | / | /
CCN1CCN(C(=O)COCc2cc(-c3ccc4c(c3)OCO4)on2)CC1 | 3% | 34% | 27 | 43% | 22* | 3%
O=C(c1cccc(C(F)(F)F)c1)C1CCCN(C(=O)CCCn2cncn2)C1 (centres undefined) | 0% | ? | 15 | 40% | 11* | -1%
N#CCCn1cc(C(=O)Nc2ccc([N+](=O)[O-])cc2)c(-c2cc3ccccc3o2)n1 | -4% | 4% | -13 | 2% | -4 | -1%
CCCCn1c(=O)c2oc3ccccc3c2n(Cc2cccc(C)c2)c1=O | 1% | / | / | / | / | /
Cc1ccc(SCC(=O)c2c(C)[nH]c3ccccc23)cc1 | -3% | -100% | 35 | ? | 13* | -4%
O=C(Nc1ccc(Oc2cccnc2)nc1)c1ccc(C(F)(F)F)cc1 | 13% | ? | 19 | ? | 17 | -3%
SMILES | Sm TGR block | Pf growth 96h | Shiga toxin inh | Pf growth 48h | Cycloheximide cs | NS1 function inh
COc1ccc(Nc2cc(C(=O)NCCCN3CCOCC3)c3ccccc3n2)cc1 | 0% | 57% | 9 | 3% | -5 | -4%
COc1cc(C2C(C#N)=C(N)N(Nc3ccccc3)C3=C2C(=O)CC(C)(C)C3)ccc1OCc1ccccc1 (centres undefined) | 4% | 2.9µM* | -1 | 4.1µM* | 2 | 23%
O=C(Nc1ccc(-c2cscn2)cc1)C1CCCN(Cc2ccccc2)C1 (centres undefined) | -2% | ? | 19 | ? | 24* | 33%
Cc1ccc(OCc2ccc(C(=O)N3CCOCC3)cc2)cc1C | -10% | 0% | 54* | 153% | 31* | -33%
c1ccc(-c2ccc(OCCCNC3CCCC3)cc2)cc1 | / | 3% | 11 | 13µM* | 11 | -7%
O=C(NC(=S)NCCN1CCOCC1)c1ccccc1Br | 0% | -15% | 12 | ? | -3 | 12%
COC(=O)C1=C(N)Oc2cc(C)[nH]c(=O)c2C1c1ccccc1OC (centres undefined) | 0% | 27% | 18 | -4% | 1 | -3%
CCCn1cnc2cc(NCc3ccccc3OCC)ccc21 | -8% | / | / | / | / | /
O=C(NC1CCCN(Cc2ccc(Cl)cc2)C1)c1ccccc1C(F)(F)F (centres undefined) | 0% | 4.7µM* | -4 | ? | -2 | 10%
COc1cc(C=NCC2OCCc3ccccc32)cc(OC)c1 (centres undefined) | 8% | 9.3µM* | -11 | 8% | -2 | -35%
COC(=O)c1cccc(NC(=O)c2cc3ccccc3o2)c1 | -2% | 22% | 35* | 9.3µM* | 29* | -73%
Cc1ccc(Cn2nnnc2CN2CCC(O)(c3ccccc3F)CC2)cc1 | -18% | 39% | -14 | 15µM* | -1 | -17%
Cn1c(=O)c(C(=O)CN2CC(=O)Nc3ccccc32)c(N)n(Cc2ccccc2)c1=O | -29% | 5.2µM* | -3 | -33% | -2 | /
O=C(O)c1cccc(Nc2ncnc3c2cnn3-c2ccccc2)c1 | -15% | / | 106* | 212% | 35* | 3%
CCCc1cc(=O)oc2cc(C)cc(OCC(=O)NCc3cccnc3)c12 | 2% | 10% | -5 | ? | -3 | -23%
CCOC(=O)c1cc(CC)sc1/N=C/C1=C(O)CCCC1=O | -17% | 4% | 18 | 7% | 1 | 15%
COC(=O)C1=C(c2cccc3c2S(=O)(=O)c2ccccc2-3)C[C@@H]2CC[C@H]1N2C(=O)N1CCc2cc(OC)c(OC)cc2C1 | -5% | ? | / | 3.7µM* | / | /
O=S(=O)(c1ccc(Br)s1)N1CCN(CCOc2ccccc2)CC1 | -2% | ? | / | -22% | / | /
Cc1nn(CC(=O)OC(C)C(=O)Nc2ccccc2[N+](=O)[O-])c(C)c1[N+](=O)[O-] (centres undefined) | 0% | -4% | -1 | 3% | 0 | -30%
Cc1cc(NN)nc2ccc(Cl)cc12 | -8% | ? | -9 | ? | -2 | /
O=C1CN(CC(=O)Nc2cccc(Cl)c2Cl)c2ccccc2N1 | 50µM* | -1% | 2 | -9% | 7 | /
CSCCC(NC(=O)c1ccccc1Cl)C(=O)N1CCN(C(c2ccccc2)c2ccccc2)CC1 (centres undefined) | -6% | -105% | -8 | 0% | 11 | -1%
CCN(CC)CCCN1C(=O)C(O)=C(C(=O)c2ccc(C)o2)C1c1cccs1 (centres undefined) | 45µM* | / | 20 | 6% | -4 | 2%
COc1ccc(C(CCNCc2ccccc2)c2ccc(F)cc2)cc1 (centres undefined) | -1% | 0% | -14 | 0% | -4 | -13%
O=C(c1ccccc1)c1cnc[nH]1 | 0% | 18% | 20 | 16% | 13* | 3%
Cc1ccc(-c2n[nH]c3c2C(c2ccc(C(C)(C)C)cc2)NC3=O)cc1 (centres undefined) | -12% | / | / | / | / | /
CC(C)CC(=O)Nc1ccc2c(c1)oc1ccccc12 | -3% | 115% | 167* | 363% | 45* | -37%
